HttQ103 aggreg – qHTS Multiplex Assay to Identify Dual Action Probes in a Cell Model of Huntington: Aggregate Formation (GFP); PC12 HttQ103-GFP aggregates, Acumen cytometry, 40 h; Potency, µM (titrated, usually from 46.1 µM), for the others: at the top dose activity change, negative = inhibition, most hits filed as inhibitors; 220,000 tested, 1.1% active; AID 1688, 2009; active means well fitted curve in the direction sought with a large enough effect; inconclusive means small, poorly fitted or top-dose-only effect, or another doubt; inactive means no such curve, though single readings can be large; an effect the other way counts as inactive or inconclusive; further: on the % scale 0 is the no-effect control and ±100 the full control effect; nearly all actives have a fitted effect of over 60% in size
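PC12 cells stably carrying ecdysone-inducible HTT exon 1 Q103–GFP were induced with tebufenozide (100 nM final) and treated with library compounds in titration. GFP aggregates in lysates were counted by laser scanning cytometry.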
ALDH1A1 block – qHTS Assay for Inhibitors of Aldehyde Dehydrogenase 1 (ALDH1A1) | Aldehyde dehydrogenase 1A1 (Homo sapiens), P00352 | Purified ALDH1A1, NADH fluorescence, propionaldehyde substrate | Potency, µM (series often up to 75.3 µM), without a hit: top-dose activity, negative = inhibition, usual class: inhibitors | 220,000 tested, 7.3% active;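 further: plate controls were no enzyme wells and a reference inhibitor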
HTT ATP protect – qHTS Multiplex Assay to Identify Dual Action Probes in a Cell Model of Huntington: Cytoprotection (ATP); PC12 HTT-Q103 induced, cytoprotection, ATP luminescence, 40 h; AID 1471, 2008; 230,000 tested, 0.14% active; Potency, µM (top dose mostly 56.4 µM), without a hit: cytoprotection (ATP increase), most hits filed as activators; active means well fitted curve in the direction sought with a large enough effect; inconclusive means small, poorly fitted or top-dose-only effect, or another doubt; inactive means no such curve, though single readings can be large; an effect the other way counts as inactive or inconclusive; further: % of control where 0% means no effect; nearly all actives have a fitted effect of over 45% in size
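ATP quantification (ATPlite) reports survival of PC12 cells in which tebufenozide, 100 nM final, switches on Htt exon 1 with 103 glutamines linked to GFP; compounds are titrated.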
HPGD inh – qHTS Assay for Inhibitors of HPGD (15-Hydroxyprostaglandin Dehydrogenase); 15-hydroxyprostaglandin dehydrogenase [NAD(+)] (Homo sapiens), P15428; purified HPGD, NADH fluorescence kinetic, PGE2 substrate; Potency, µM, for the others: at the highest dose activity change, negative = inhibition, hits mostly inhibitors; 150,000 tested, 4.3% active; further: on the % scale 0 is the no-effect control and ±100 the full control effect
Target sequence (P15428 whole entry, looked up): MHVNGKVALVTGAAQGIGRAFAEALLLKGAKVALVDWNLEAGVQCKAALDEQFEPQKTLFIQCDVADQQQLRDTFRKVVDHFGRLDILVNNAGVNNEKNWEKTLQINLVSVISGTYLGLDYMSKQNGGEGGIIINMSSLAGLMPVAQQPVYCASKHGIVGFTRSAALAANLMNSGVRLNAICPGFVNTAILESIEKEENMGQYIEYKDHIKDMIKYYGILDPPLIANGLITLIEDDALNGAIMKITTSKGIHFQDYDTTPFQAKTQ
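NADH formation kinetics: reaction with 30 uM PGE2 and 1 mM NAD+ (final), 20 nM enzyme, Tris-HCl pH 8 with Tween 20, after 15 min compound preincubation at room temperature. Fluorescence change, last versus first of five reads.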
JMJD2E inh – qHTS Assay for Inhibitors of Human Jumonji Domain Containing 2E (JMJD2E); Potency, µM (titrated, usually from 57.1 µM), without a hit: at the highest dose activity change, negative = inhibition, usual class: inhibitors; Lysine-specific demethylase 4E (Homo sapiens), B2RXH2; JMJD2E catalytic domain, FDH-coupled NADH fluorescence (FDH is formaldehyde dehydrogenase); 230,000 tested, 1.6% active;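 further: 0% = wells with enzyme and -100% = buffer wells without enzyme; nearly all actives have a fitted effect of over 50% in size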
Target sequence (B2RXH2 1-337 limits assumed): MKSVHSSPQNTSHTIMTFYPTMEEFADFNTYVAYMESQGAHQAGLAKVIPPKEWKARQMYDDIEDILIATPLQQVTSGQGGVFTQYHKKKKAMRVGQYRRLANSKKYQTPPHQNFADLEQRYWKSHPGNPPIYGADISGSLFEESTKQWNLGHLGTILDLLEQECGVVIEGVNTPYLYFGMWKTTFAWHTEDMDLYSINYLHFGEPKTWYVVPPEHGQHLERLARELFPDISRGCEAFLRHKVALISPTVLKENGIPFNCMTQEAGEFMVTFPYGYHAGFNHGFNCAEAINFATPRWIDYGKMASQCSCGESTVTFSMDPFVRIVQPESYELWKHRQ
Lamin A splicing – qHTS Assay for Modulators of Lamin A Splicing | HeLa LMNA splicing GFP/RFP minigene ratio, 48 h | Potency, µM (series often up to 46.1 µM), for the others: at the highest dose ratio change, negative = inhibition, usual class: inhibitors | 200,000 tested, 0.01% active | AID 1487, 2009; active means well fitted inhibition curve with a large enough effect in the signal ratio, with a control signal flat, not every such curve was filed as active; inconclusive means small, poorly fitted or top-dose-only effect, or effect the other way, or a change in a side signal; the % refers to the signal ratio; further: on the % scale 0 is the no-effect control and ±100 the full control effect
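S3 HeLa cells stably expressing lamin A-EGFP splicing minigene plus DsRed2, 600 cells/well, 48 h compound exposure at 37C. Laser-scanning cytometry; analysed as GFP (500-530 nm)/RFP (575-640 nm) total intensity ratio; 0.5% DMSO vehicle.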
Active calls of the source: *; ? = inconclusive; . = no result given; ! = not active in a repeat; [ ] = remark or other dose. Hits are enriched below; roughly 9.2% of the tested compounds scored in any of these assays. Unless noted, the call rests on the fitted dose curve; in most records, active means well fitted inhibition curve with a large enough effect (not every such curve was filed as active); inconclusive means small, poorly fitted or top-dose-only effect, or another doubt; inactive means no such curve, though single readings can be large or run the other way. Potency means the concentration at half of the fitted maximal effect.

SMILES | HttQ103 aggreg | ALDH1A1 block | HTT ATP protect | HPGD inh | JMJD2E inh | Lamin A splicing
c1ccc2c(c1)ncn2Cc1nnc2sc(-c3ccc4c(c3)OCO4)nn12 | 19% | ? | -34% | ? | ? | -15%
CCOC(=O)c1ccc(NC(=O)C2=C(C)C(=O)OC23CCN(C(C)=O)CC3)cc1 | . | . | . | . | . | 8%[46 µM]
Cc1sc(/N=C/c2c(O)ccc3ccccc23)c(C#N)c1C | 11% | 2% | -7% | -12% | 0% | -3%
Cc1ccc(S(=O)(=O)N(C)c2c(C)ccc(S(N)(=O)=O)c2C)cc1 | -13%[9.22 µM] | -6% | -18%[10 µM] | . | -16% | .
O=C(CSCc1ccc(Cl)cc1)NN=C1CCCCCC1 | 4% | 14µM* | 15%[10 µM] | -14% | 7% | -3%
Cc1oc2c(O)c(O)ccc2c(=O)c1-c1ccccc1 | 13%[9.22 µM] | . | 5%[10 µM] | . | 13µM* | ?
N#C/C(=C/c1ccncc1)c1nc2ccccc2c(=O)[nH]1 | 11%[9.22 µM] | . | -12%[10 µM] | . | -16% | .
O=C(O)c1ccc(NC(=O)C2CC=CCC2C(=O)O)cc1 (stereo unspecified) | 2% | 9% | -37% | -8% | 2% | -4%
O=C(O)C(=O)Cc1c[nH]c2ccccc12 | -15% | ? | . | ? | ? | -12%
COc1ccc(C(C)=O)cc1COC(=O)CCCN1C(=O)c2ccccc2C1=O | 6% | 3.5µM* | 8%[10 µM] | . | 5% | -6%[46 µM]
O=C(Nc1ccc(Cl)cc1)N1CCN(c2ccc3nnc(-c4ccc(F)cc4)n3n2)CC1 | 22µM* | 28µM* | -14%[10 µM] | ? | ? | ?
Clc1ccc(OCc2nn3c(C4CCCCC4)nnc3s2)c(Cl)c1 | -25% | ? | 0%[0.074 µM] | 2.8µM* | 2% | ?
CCOc1ccc(C(=O)NC(Cc2ccccc2)C(=O)OC)cc1 (stereo unspecified) | 0% | -7% | -2% | -6% | 6% | -7%[0.0737 µM]
Cc1sc2nc(C3CC3)nc(SCC(=O)N3CCc4ccccc4C3)c2c1C | 7.1µM* | 14µM* | -8%[10 µM] | ? | ? | -13%
Cc1ccc(SCC(=O)OCn2nnc3ccccc3c2=O)cc1C | -1% | -1% | . | -20% | 5% | 1%
O=C1c2cccnc2C(Nc2cccc(F)c2)N1Cc1ccco1 (stereo unspecified) | 8%[9.22 µM] | -6% | 27%[10 µM] | . | -1% | ?
O=C(c1cnccn1)N1CCC2(CCN(Cc3ccccc3)CC2)CC1 | . | 6% | -4% | -2% | . | .
C=CCN1C(=O)C(O)(CC(=O)c2ccccc2)c2ccccc21 (stereo unspecified) | -12%[9.22 µM] | 3.5µM* | -15% | -2% | 7% | -1%
Cc1ccc2c(c1)c(C)cc[n+]2Cc1ccccc1 | -27% | -7% | 18%[10 µM] | . | ? | ?
CCN1CCN(C(=O)c2ccc(C(F)(F)F)cc2)CC1 | 24% | 12% | 10% | . | -2% | 5%[46 µM]
O=C(COc1ccccc1)N1CCN(C(=O)c2ccco2)CC1 | 7% | ? | 2% | 0% | -13% | 8%
CC1Cc2ccccc2N1CC(=O)Nc1ccc(S(=O)(=O)N(C)C)cc1 (stereo unspecified) | -9%[9.22 µM] | . | -16%[10 µM] | . | -10% | .
O=C(O)C1OC(Oc2cc3oc(-c4ccccc4)cc(=O)c3c(O)c2O)C(O)C(O)C1O (stereo unspecified) | -20% | ? | . | 4.5µM* | 2% | ?
CC(OC(=O)c1ccco1)C(=O)NC1CCCCC1 (stereo unspecified) | 11%[9.22 µM] | 3% | -2% | 14µM* | -3% | -5%
O=C(COC(=O)c1ccc(=O)n(Cc2ccccc2)n1)Nc1ccc2c(c1)OCCO2 | ? | 8.9µM* | -8% | -19% | 7% | 7%
SMILES | HttQ103 aggreg | ALDH1A1 block | HTT ATP protect | HPGD inh | JMJD2E inh | Lamin A splicing
S=c1[nH]nc(COc2ccccc2)n1Cc1ccccc1 | 10% | 11µM* | 10%[10 µM] | ? | -5% | ?
CCCN1C/C(=C/c2cccc([N+](=O)[O-])c2)C(=O)/C(=C/c2cccc([N+](=O)[O-])c2)C1 | 22% | 20µM* | -78% | -14% | -1% | 3%
Cc1n(CC(O)COC2CCCCC2)c2ccccc2[n+]1C (stereo unspecified) | 9% | -8% | 2%[10 µM] | -4% | 1% | -5%
COC(=O)c1ccc2c(=O)n(-c3ccccc3)c(=S)[nH]c2c1 | 1% | ? | -37% | . | 12% | ?
CCCc1cc(=O)[nH]c(SCc2ccccc2)n1 | -18% | ? | -1% | 16µM* | -6% | 3%
C=C(C)C(=O)/C=C/CCC/C=C/C(=O)OCC | . | 25µM* | 28% | -6% | 4% | .
O=C(CSc1nc(=O)[nH]c2c1CCCC2)NCc1ccccc1 | . | . | . | . | . | -5%[46 µM]
COc1ccc(N=C2NC(=O)/C(=C\c3ccco3)S2)cc1 | -10% | ? | -28% | . | ? | 0%[46 µM]
O=C(COC(=O)C1CCN(S(=O)(=O)c2cccs2)CC1)c1cc2ccccc2o1 | 5% | 16µM* | -21%[1.9 µM] | ? | -17% | 4%
COc1cccc(N2CCN(C(=O)c3ccc4nc(N5CCC(C)CC5)sc4c3)CC2)c1 | 10%[9.22 µM] | . | -12%[10 µM] | . | -8% | .
O=C(O)CCN1C(=O)S/C(=C\c2cccnc2)C1=O | 4%[9.22 µM] | . | -12%[10 µM] | . | -14% | .
N#Cc1nc(COc2ccccc2F)oc1NCc1ccc(F)cc1 | 0% | ? | -11% | 20µM* | -10% | 6%
CCCCCCCc1nc2sc3c(c2c(=O)n1N)CC(C)(C)OC3 | 7%[9.22 µM] | . | -15%[10 µM] | . | 0% | .
Cc1ccc(NC(=O)CSc2nnc(CN3CCOCC3)n2C)cc1C | 12% | 32µM* | . | -18% | 5% | 4%
O=C(NCc1ccco1)c1ccc(N2CCCC2=O)cc1 | 21% | -5% | -27% | 25µM* | 1% | ?
COc1cc(OC)c2c(=O)c(-c3ccccc3)c(C)oc2c1OC | . | 14µM* | . | -1% | -2% | -5%
CCOC(=O)c1c(N)sc(C(=O)OC)c1C | 2%[9.22 µM] | ? | 7%[10 µM] | . | -5% | .
